Assay [1] can be described thus: ATG_NFI_CIS: Attagene CIS-FACTORIAL HepG2 Assay for human Nuclear Factor I (NFI) (AID 2282989). The following applies: HepG2 cis-regulatory reporter, NFI response element transcription; actives raise or lower the signal. The procedure, abridged: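 Read-out: reporter mRNA via RT-PCR plus capillary electrophoresis with fluorescence detection. Transiently transfected HepG2 (endogenous TF activity on cis promoters), 24 h compound exposure; gain or loss of signal fitted against DMSO.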

Assay [2] concerns the target Myc proto-oncogene protein (Homo sapiens) (UniProt P01106). The assay is described as follows: ATG_Myc_CIS: Attagene CIS-FACTORIAL HepG2 Assay for human Myelocytomatosis (Myc) Proto-Oncogene Transcription Factor (AID 2282990). The note with it: HepG2, Attagene cis-reporter transcription factor activity; actives raise or lower the signal. The procedure, abridged:
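Cells of the HepG2 human liver line bear multiple cis-driven reporter transcription units. Reporter mRNA after 24 h exposure is reverse-transcribed, amplified, labelled and resolved by capillary electrophoresis, with gain- or loss-of-signal fitting relative to DMSO.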

A short description of assay [3]: ATG_NF_kB_CIS: Attagene CIS-FACTORIAL HepG2 Assay for human Nuclear Factor Kappa B (NF-kB) (AID 2282991). The note with it: HepG2 Attagene cis-factorial NF-kB reporter mRNA; actives raise or lower the signal. The procedure, abridged: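 Multiplexed cis-reporter assay in transiently transfected HepG2. 24 h treatment; RNA isolated, RT-PCR, labelled fragments resolved by CE. DMSO baseline.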

Assay [4] in a line: ATG_NRF2_ARE_CIS: Attagene CIS-FACTORIAL HepG2 Assay for human Nuclear Factor Erythroid 2 Related Factor 2 (NFR2) response to Antioxidant Response Elements (ARE) (AID 2282992).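 For AC50: reporter mRNA level measured by RT-PCR and capillary electrophoresis fluorescence.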 The note with it: HepG2 Attagene ARE/NRF2 reporter, transcription factor activity; actives raise or lower the signal. The procedure, abridged:
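Multiplexed reporter mRNA profiling in HepG2 after a 24 h chemical exposure. Curves fitted in both directions relative to DMSO negative control.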

Assay [5] can be described thus: ATG_Oct_MLP_CIS: Attagene CIS-FACTORIAL HepG2 Assay for human Octamer-Binding Transcription Factor (Oct) (AID 2282993). The following applies: HepG2 Attagene cis-factorial Oct reporter, mRNA; actives raise or lower the signal. The procedure, abridged: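 Read-out: reporter mRNA via RT-PCR plus capillary electrophoresis of 6-FAM-labelled fragments. Transiently transfected HepG2, 24 h exposure, endogenous TF activity on cis elements. Gain or loss of signal fitted relative to DMSO.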

Assay [6] has as its target Cellular tumor antigen p53 (Homo sapiens) (UniProt P04637). The assay is described as follows: ATG_p53_CIS: Attagene CIS-FACTORIAL HepG2 Assay for human p53 Transcription Factor (AID 2282994). The following applies: HepG2 p53 cis-element reporter, Attagene mRNA; actives raise or lower the signal. The procedure, abridged: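 Multiplexed reporter mRNA assay in human HepG2 liver cells; cis-regulated units report endogenous factor activity. Values come from bidirectional curve fitting against DMSO negative control after 24 h treatment.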

The target of assay [7] is Nuclear receptor subfamily 1 group I member 2 (Homo sapiens) (UniProt O75469). The assay is described as follows: ATG_PXR_TRANS: Attagene TRANS-FACTORIAL HepG2 Assay for human Pregnane X Receptor (PXR) (AID 2283008; active = hit-call score of the fitted dose curve at least 0.9, where 1 is the maximum). The procedure, abridged:
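Measures mRNA induction of a GAL4-UAS-driven reporter in human HepG2 cells transiently expressing PXR fused to Gal4, following 24 h treatment. DMSO served as negative control and baseline.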

For assay [8], the target named is human Retinoic Acid Receptor gamma (RARg), RARG (gene 5916) (UniProt P13631). In words: ATG_RARg_TRANS: Attagene TRANS-FACTORIAL HepG2 Assay for human Retinoic Acid Receptor gamma (RARg) (AID 2283009; active = hit-call score of the fitted dose curve at least 0.9, where 1 is the maximum). The essentials: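 Transient transfection of HepG2 with multi-reporter constructs, then 24 h chemical treatment. Total RNA isolated, reverse-transcribed, PCR-amplified, fluorescently labelled and resolved by capillary electrophoresis; activity scored as mRNA induction versus DMSO.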
Sequence of human Retinoic Acid Receptor gamma (RARg), RARG (gene 5916) (P13631 whole entry, looked up): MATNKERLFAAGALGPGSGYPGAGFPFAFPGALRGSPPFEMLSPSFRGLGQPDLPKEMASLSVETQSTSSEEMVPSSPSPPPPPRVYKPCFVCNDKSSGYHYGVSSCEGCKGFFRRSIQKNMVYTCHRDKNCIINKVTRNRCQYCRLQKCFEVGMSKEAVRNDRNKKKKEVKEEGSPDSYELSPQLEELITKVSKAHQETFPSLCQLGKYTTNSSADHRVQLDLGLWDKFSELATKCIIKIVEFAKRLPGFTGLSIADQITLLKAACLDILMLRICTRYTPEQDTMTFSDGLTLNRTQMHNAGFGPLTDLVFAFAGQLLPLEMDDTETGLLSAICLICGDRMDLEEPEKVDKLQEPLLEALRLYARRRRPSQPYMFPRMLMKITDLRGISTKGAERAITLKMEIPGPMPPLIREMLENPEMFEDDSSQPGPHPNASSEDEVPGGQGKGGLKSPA

Assay [9] has as its target human RAR-related Orphan Receptor beta (RORb), RORB (gene 6096) (UniProt Q92753). In words: ATG_RORb_TRANS: Attagene TRANS-FACTORIAL HepG2 Assay for human RAR-related Orphan Receptor beta (RORb) (AID 2283010; active = hit-call score of the fitted dose curve at least 0.9, where 1 is the maximum). The procedure, abridged:
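Readout is reporter-gene mRNA induction, detected as fluorescence after RT-PCR and capillary electrophoresis, fitted for gain of signal against DMSO controls. Transiently transfected HepG2 liver cells carrying GAL4-UAS reporter constructs were treated for 24 hours.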

Assay [10] has as its target Peroxisome proliferator-activated receptor gamma (Homo sapiens) (UniProt P37231). The assay is described as follows: ATG_PPARg_TRANS: Attagene TRANS-FACTORIAL HepG2 Assay for human Peroxisome Proliferator-activated Receptor-gamma (PPARg) (AID 2283007; active = hit-call score of the fitted dose curve at least 0.9, where 1 is the maximum). The procedure, abridged:
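Human hepatoma HepG2, transient MRTU transfection, 24 h treatment. mRNA reporter signal by RT-PCR plus capillary electrophoresis, fluorescence detection; fitted for increase over DMSO negative control.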

Assay [11] addresses human Retinoic Acid Receptor beta (RARb), RARB (gene 5915) (UniProt P10826). The assay is described as follows: ATG_RARb_TRANS: Attagene TRANS-FACTORIAL HepG2 Assay for human Retinoic Acid Receptor beta (AID 2283004; active = hit-call score of the fitted dose curve at least 0.9, where 1 is the maximum). The procedure, abridged: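 HepG2, transient MRTU transfection, NR–Gal4 chimera, 24 h treatment; RT-PCR plus CE fluorescence detection of reporter mRNA; gain of signal vs DMSO.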

The target of assay [12] is Retinoic acid receptor alpha (Homo sapiens) (UniProt P10276). In words: ATG_RARa_TRANS: Attagene TRANS-FACTORIAL HepG2 Assay for human Retinoic Acid Receptor alpha (RARa) (AID 2283005; active = hit-call score of the fitted dose curve at least 0.9, where 1 is the maximum). The essentials: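 Reporter transcripts, measured by RT-PCR with fluorescent labeling and capillary electrophoresis after 24 h dosing, reflect activity of an exogenous human RARa–GAL4 fusion in transiently transfected HepG2. Fitted for increase relative to DMSO.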
Sequence of Retinoic acid receptor alpha (Homo sapiens) (P10276 whole entry, looked up, the tested form may be a part): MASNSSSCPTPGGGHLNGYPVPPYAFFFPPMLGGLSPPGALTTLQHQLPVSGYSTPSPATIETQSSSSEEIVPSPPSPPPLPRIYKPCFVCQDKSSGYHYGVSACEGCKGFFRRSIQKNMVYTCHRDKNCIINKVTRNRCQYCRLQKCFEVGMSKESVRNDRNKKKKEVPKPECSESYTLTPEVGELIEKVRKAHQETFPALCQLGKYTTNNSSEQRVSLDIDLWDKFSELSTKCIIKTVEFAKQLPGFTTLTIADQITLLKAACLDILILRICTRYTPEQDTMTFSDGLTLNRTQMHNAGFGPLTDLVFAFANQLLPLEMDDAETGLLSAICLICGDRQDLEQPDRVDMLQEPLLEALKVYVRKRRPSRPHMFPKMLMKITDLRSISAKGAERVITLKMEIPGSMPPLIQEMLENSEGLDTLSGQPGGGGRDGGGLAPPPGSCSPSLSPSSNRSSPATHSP

Assay [13] has as its target human Peroxisome Proliferator-activated Receptor delta (PPARd), PPARD (gene 5467) (UniProt Q03181). In words: ATG_PPARd_TRANS: Attagene TRANS-FACTORIAL HepG2 Assay for human Peroxisome Proliferator-activated Receptor delta (PPARd) (AID 2283002; active = hit-call score of the fitted dose curve at least 0.9, where 1 is the maximum). The essentials:
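Cell-based TRANS reporter: HepG2, transient MRTU transfection, 24 h exposure. Readout = reporter mRNA (RT-PCR/CE, 6-FAM). Gain-of-signal fit vs DMSO control.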

The nature of assay [14]: BSK_3C_TissueFactor: BioMAP Diversity Plus: 3C Assay for Tissue Factor Biomarker Activity (AID 2282997). The note with it: BioMAP 3C HUVEC, tissue factor biomarker readout; actives raise or lower the signal. The essentials:
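Values derive from bidirectional curve fitting against DMSO of Tissue Factor ELISA signals, taken 24 h after dosing primary human umbilical vein endothelial cells.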

Assay [15] in a line: BSK_3C_uPAR: BioMAP Diversity Plus: 3C Assay for Urokinase-type plasminogen activator receptor (uPAR) Biomarker Activity (AID 2282998). The note with it: BioMAP 3C HUVEC, uPAR biomarker ELISA; actives raise or lower the signal. The essentials: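 HUVEC primary cells; 24 h post-dose; uPAR by ELISA; gain or loss of signal fitted bidirectionally vs DMSO baseline.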
Background: ELISA stands for enzyme-linked immunosorbent assay.

Assay [16] in a line: BSK_3C_VCAM1: BioMAP Diversity Plus: 3C Assay for Vascular cell adhesion molecule 1 (VCAM1) Biomarker Activity (AID 2282999). The following applies: BioMAP 3C HUVEC, VCAM1 ELISA, cytokine-stimulated; actives raise or lower the signal. The essentials: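 Endothelial cells from human umbilical vein are treated with test chemical. At 24 h, VCAM-1 is measured by ELISA, and responses in either direction are fitted relative to DMSO.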

Assay [17] is described as follows: BSK_4H_Eotaxin3: BioMAP Diversity Plus: 4H Assay for Eotaxin 3 Biomarker Activity (AID 2283000).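 Note: CCL26 protein level quantified by ELISA in parallel with SRB cytotoxicity check.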 The note with it: primary human endothelial cells (HUVEC); actives raise or lower the signal. The procedure, abridged: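 Endothelial primary cells (human umbilical vein) exposed to compound for 24 h. ELISA detection of Eotaxin-3.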
Assay [18] concerns the target human Peroxisome Proliferator-activated Receptor alpha (PPARa), PPARA (gene 5465) (UniProt Q07869). The assay is described as follows: ATG_PPARa_TRANS: Attagene TRANS-FACTORIAL HepG2 Assay for human Peroxisome Proliferator-activated Receptor alpha (PPARa) (AID 2283001; active = hit-call score of the fitted dose curve at least 0.9, where 1 is the maximum). The procedure, abridged:
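Read-out is fluorescence of reporter cDNA fragments resolved by capillary electrophoresis after RT-PCR. Human HepG2 liver cells carried transfected PPARa-Gal4 chimera and GAL4-UAS reporter units, treated 24 h; activity scored as increase over DMSO.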

Read-out in assay [19]: Intercellular Adhesion Molecule 1 (ICAM1), ICAM1 (gene 3383)
In words: BSK_3C_ICAM1: BioMAP Diversity Plus: 3C Assay for Intercellular Adhesion Molecule 1 (ICAM1) Biomarker Activity (AID 2283003). The note with it: primary human endothelial cells (HUVEC); actives raise or lower the signal. The essentials: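 ICAM-1 levels measured by ELISA after HUVEC cultures in the 3C system had been dosed for 24 h. Gain or loss of signal relative to DMSO was fitted in both directions.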

A short description of assay [20]: BSK_3C_Proliferation: Cell Proliferation Assessment in the BioMAP Diversity Plus: 3C Assay (AID 2283006). The following applies: primary human endothelial cells (HUVEC). The essentials:
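Read-out is total protein by SRB absorbance at 560 nm, taken as a proxy for relative cell number. Primary human umbilical vein endothelium cultured below confluence was dosed for 48 h, TCA-fixed and SRB-stained; curves were fitted bidirectionally versus DMSO.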

Molecules are shown by their SMILES. Records with an inconclusive call do not appear. Activity calls are given as the source filed them. Rule for the calls, unless noted: active = hit-call score of the fitted dose curve at least 0.9, where 1 is the maximum; inactive = score below 0.9.

Sequence of human Retinoic Acid Receptor beta (RARb), RARB (gene 5915) (P10826 whole entry, looked up, the tested form may be a part): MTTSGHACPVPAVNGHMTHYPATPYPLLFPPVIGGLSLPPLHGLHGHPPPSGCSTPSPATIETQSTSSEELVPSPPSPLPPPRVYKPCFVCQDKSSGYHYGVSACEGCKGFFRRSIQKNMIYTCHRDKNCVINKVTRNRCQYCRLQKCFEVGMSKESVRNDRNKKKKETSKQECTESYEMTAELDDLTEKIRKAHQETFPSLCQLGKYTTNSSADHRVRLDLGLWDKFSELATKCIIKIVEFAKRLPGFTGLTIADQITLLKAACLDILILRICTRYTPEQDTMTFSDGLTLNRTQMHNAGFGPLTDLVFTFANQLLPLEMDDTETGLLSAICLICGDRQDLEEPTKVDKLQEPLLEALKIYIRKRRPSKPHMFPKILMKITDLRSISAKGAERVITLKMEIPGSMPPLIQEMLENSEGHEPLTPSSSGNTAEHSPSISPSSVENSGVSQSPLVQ
Sequence of Cellular tumor antigen p53 (Homo sapiens) (P04637 whole entry, looked up): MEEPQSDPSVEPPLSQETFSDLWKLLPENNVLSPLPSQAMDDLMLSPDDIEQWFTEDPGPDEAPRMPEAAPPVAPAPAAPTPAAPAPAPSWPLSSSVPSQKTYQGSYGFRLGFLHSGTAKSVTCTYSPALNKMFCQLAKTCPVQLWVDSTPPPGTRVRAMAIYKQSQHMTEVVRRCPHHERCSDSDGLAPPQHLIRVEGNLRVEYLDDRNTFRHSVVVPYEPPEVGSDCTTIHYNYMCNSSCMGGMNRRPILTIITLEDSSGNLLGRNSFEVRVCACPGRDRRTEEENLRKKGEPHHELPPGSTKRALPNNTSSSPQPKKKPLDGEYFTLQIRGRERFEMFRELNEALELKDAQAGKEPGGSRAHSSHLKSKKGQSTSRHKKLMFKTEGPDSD
Sequence of Peroxisome proliferator-activated receptor gamma (Homo sapiens) (P37231 whole entry, looked up): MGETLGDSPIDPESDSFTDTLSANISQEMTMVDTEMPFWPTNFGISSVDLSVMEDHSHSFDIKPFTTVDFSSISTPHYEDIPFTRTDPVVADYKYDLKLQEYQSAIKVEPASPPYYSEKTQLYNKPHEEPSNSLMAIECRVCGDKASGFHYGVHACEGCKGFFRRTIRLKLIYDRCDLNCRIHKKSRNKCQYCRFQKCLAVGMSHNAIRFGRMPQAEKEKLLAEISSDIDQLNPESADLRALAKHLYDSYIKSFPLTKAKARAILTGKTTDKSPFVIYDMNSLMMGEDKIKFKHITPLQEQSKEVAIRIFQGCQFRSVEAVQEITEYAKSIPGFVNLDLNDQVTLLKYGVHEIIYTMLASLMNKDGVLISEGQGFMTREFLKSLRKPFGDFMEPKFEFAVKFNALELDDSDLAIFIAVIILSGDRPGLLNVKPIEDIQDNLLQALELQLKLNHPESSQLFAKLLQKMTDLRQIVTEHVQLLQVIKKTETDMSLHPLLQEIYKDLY
Sequence of Myc proto-oncogene protein (Homo sapiens) (P01106 whole entry, looked up): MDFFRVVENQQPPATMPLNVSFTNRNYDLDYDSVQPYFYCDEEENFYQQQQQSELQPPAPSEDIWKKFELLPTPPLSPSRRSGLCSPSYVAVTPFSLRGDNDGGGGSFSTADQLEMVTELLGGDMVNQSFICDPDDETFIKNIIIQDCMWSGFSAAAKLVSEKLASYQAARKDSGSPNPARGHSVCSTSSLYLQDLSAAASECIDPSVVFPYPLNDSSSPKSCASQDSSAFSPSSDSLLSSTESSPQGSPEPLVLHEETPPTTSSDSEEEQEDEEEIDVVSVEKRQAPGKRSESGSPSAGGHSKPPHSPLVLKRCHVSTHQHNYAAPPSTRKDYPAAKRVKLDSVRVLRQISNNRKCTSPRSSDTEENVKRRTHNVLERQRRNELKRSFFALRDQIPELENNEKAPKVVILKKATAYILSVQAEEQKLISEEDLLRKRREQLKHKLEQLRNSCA
Sequence of human RAR-related Orphan Receptor beta (RORb), RORB (gene 6096) (Q92753 whole entry, looked up, the tested form may be a part): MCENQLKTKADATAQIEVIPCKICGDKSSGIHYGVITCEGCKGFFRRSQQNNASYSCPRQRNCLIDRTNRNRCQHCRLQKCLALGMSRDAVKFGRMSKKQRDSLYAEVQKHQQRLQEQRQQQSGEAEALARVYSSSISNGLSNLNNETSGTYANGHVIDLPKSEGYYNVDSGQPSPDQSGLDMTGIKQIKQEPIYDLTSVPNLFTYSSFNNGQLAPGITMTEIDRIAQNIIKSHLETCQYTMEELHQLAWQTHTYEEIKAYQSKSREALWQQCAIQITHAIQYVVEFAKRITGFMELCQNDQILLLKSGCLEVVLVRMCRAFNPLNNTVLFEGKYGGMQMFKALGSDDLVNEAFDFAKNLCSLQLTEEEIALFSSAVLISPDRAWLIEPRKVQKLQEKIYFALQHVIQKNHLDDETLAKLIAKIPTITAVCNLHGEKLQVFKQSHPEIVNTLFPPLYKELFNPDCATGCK
Sequence of Nuclear receptor subfamily 1 group I member 2 (Homo sapiens) (O75469 whole entry, looked up, the tested form may be a part): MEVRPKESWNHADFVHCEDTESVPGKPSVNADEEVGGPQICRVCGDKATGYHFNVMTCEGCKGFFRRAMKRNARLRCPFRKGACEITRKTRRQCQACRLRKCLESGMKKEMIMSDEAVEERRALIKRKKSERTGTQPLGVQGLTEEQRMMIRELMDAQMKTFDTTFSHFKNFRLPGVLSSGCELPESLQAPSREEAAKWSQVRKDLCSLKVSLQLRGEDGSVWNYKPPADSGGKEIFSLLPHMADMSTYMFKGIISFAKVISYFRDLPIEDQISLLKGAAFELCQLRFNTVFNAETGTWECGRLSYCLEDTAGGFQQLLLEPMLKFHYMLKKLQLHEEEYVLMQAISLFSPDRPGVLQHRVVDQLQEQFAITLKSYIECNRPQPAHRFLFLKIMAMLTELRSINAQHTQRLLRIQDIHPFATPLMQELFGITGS
Sequence of human Peroxisome Proliferator-activated Receptor delta (PPARd), PPARD (gene 5467) (Q03181 whole entry, looked up): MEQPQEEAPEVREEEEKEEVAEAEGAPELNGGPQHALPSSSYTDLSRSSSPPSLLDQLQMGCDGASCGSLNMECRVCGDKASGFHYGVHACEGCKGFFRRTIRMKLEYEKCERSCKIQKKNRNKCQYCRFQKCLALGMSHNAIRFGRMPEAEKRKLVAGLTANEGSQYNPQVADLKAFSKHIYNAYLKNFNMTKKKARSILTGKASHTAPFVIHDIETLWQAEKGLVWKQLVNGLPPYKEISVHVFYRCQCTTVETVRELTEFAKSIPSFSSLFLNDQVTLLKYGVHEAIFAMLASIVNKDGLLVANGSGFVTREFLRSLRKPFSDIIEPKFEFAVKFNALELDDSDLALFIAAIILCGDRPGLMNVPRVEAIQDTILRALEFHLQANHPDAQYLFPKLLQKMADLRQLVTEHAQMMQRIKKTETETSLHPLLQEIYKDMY
Sequence of human Peroxisome Proliferator-activated Receptor alpha (PPARa), PPARA (gene 5465) (Q07869 whole entry, looked up, the tested form may be a part): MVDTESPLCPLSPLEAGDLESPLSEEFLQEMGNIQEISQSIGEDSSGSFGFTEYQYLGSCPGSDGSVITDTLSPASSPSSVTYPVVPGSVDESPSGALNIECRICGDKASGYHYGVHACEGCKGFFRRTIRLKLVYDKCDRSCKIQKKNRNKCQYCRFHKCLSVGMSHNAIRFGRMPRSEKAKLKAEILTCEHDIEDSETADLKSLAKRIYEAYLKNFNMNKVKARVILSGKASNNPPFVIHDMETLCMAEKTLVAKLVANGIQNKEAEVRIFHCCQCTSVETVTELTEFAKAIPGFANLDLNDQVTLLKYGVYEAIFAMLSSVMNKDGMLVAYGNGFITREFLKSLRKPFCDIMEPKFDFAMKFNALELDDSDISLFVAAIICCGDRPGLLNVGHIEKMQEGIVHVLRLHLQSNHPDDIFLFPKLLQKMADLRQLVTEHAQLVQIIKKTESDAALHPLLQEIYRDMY

Consider `CC(=O)NCCO`, for which the outcome in assay [1], in assay [2], in [3], in assay [4], in [5] and in assay [6] was inactive. The molecule was classed as inactive in assay [7], in [8] and in assay [9].
As for `Brc1ccc(Br)c(Br)c1`, the call in assay [1], in assay [2], in assay [3], in [4], in assay [5] and in assay [6] was inactive. The call in assay [10], in [7], in [8] and in assay [9] was inactive.
For `C[C@H](CCC(=O)NCC(=O)O)[C@H]1CC[C@H]2[C@@H]3[C@H](O)C[C@@H]4C[C@H](O)CC[C@]4(C)[C@H]3C[C@H](O)[C@]12C`, the outcome in [1], in assay [2], in assay [3], in [4], in [5] and in [6] was inactive. Besides, the outcome in assay [11], in assay [12] and in assay [10] was inactive.
In the case of `OCCCCC(O)CO` (configuration not stated), the result in assay [1], in [2], in [3], in assay [4], in assay [5] and in assay [6] was inactive. In addition, the molecule was classed as inactive in assay [11], in assay [7] and in [9].
Take `Cc1c(Cl)cccc1[N+](=O)[O-]`: the call in assay [1], in [2], in assay [3], in assay [4], in assay [5] and in assay [6] was inactive. Moreover, the outcome in [13] and in assay [7] was inactive.
For the molecule `C#CC(C)N(C)C(=O)Nc1ccc(Cl)cc1` (configuration not stated), the outcome in assay [1], in assay [2], in [3], in assay [5], in [6] and in assay [10] was inactive. Besides, the molecule was called inactive in assay [7], in assay [8] and in assay [9]. Also, the AC50 (commonly the midpoint of the concentration-response curve, whichever way the signal moves) in assay [4] was 48.4 µM (active).
As for `O=[N+]([O-])c1cccc(Cl)c1`, the molecule was called inactive in assay [1], in assay [2], in assay [3], in [4], in assay [5] and in [6]. Further, the molecule was called inactive in assay [8].
With `C=C(C)[C@H]1CC=C(C)C(=O)C1`, the outcome in [1], in [2], in [3], in assay [4], in assay [5] and in assay [14] was inactive. Also, the outcome in [15], in [16], in assay [17], in [18], in assay [19] and in [20] was inactive. Further, the molecule was classed as inactive in [7]. The AC50 in assay [10] was 68.7 µM (active).
As to `CCOC(=O)C1OC1c1ccccc1` (configuration not stated), the outcome in assay [1], in [2], in assay [4], in assay [5], in assay [10] and in [7] was inactive. The concentration at half-maximal activity (AC50) in assay [3] was 47 µM (active); in assay [6] it was 64.4 µM (active).
In the case of `C1CCCCC1`, the call in assay [1], in assay [2], in assay [3], in assay [4], in assay [5] and in [6] was inactive. In assay [7], the molecule was called inactive.
For the molecule `CCOc1ccc(NC(=O)CC(C)O)cc1` (configuration not stated), the molecule was classed as inactive in assay [1], in assay [2], in assay [3], in assay [4], in assay [5] and in assay [6]. The outcome in assay [11], in assay [10] and in assay [7] was inactive.
Turning to `C=Cc1ccc(C)cc1`, the result in [1], in assay [2], in assay [3], in assay [4], in assay [5] and in assay [6] was inactive. Also, the call in assay [10] and in assay [7] was inactive.
For the molecule `CCCCSCCCC`, the result in assay [1], in [2], in [3], in [4], in assay [5] and in assay [6] was inactive. In addition, the molecule was called inactive in [13], in [10] and in [7].

Values taken from PubChem BioAssay (EPA / NIEHS).
